Laboratory results: PubChem BioAssay AID1508600 (Functional Genomics Laboratory (NCATS/FGL), 2020)
Out of some 53,000 sequences screened, about 3,700 (7%) were called active. Shown is part of a subset that was picked to be rich in actives. Values without a mark were called inactive.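 The calls were made as follows: active = gene knockdowns whose robust z-score for IL-1 alpha signal is at least 2 or at most -2, so actives lie on both sides; inactive = the rest.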

test: Components of the Cytosolic LPS Sensing Pathway: Gene Identification via Genome-wide siRNA Screen; conditions: RAW264.7 macrophages, IL-1a HTRF, actives lie on both sides, screened at 100 nM (by protocol), cells primed 5 h with Pam3CSK4 first
Text: Non-canonical inflammasome activation by cytosolic LPS is a critical component of the host response to Gram-negative bacterial infection, however we lack a comprehensive understanding of the cellular processes that control this pathway. Here we describe a genome-wide siRNA screen to identify genes regulating the mouse macrophage IL-1 alpha response to cytosolic LPS.
RAW264.7 cells were maintained in complete DMEM media, comprising DMEM with 4.5 g/L glucose, 10% FBS (Gemini Bio-Products, West Sacramento, CA), 2 mM Glutamine (Lonza) and 20 mM HEPES (Lonza), hereafter complete DMEM.
The RNAi screen was conducted in 384-well format using the Ambion Silencer Mouse Genome siRNA Library (#4391425), which consists of three unique, nonoverlapping, nonpooled siRNAs for each of 17,000 gene targets. siRNA reagents ([…]) were stamped into 384-well white flat-bottom microplates (Corning, 3570) using a Velocity11 VPrep liquid handling system (Agilent) integrated into a BioCel robotic platform (Agilent) in columns 1-22, leaving columns 23-24 empty for negative (Ambion, Negative control #1) and positive (mouse Casp4) controls, respectively. The median value of each plate's negative control column was used to normalize sample wells, and the positive control was used to assess transfection efficiency and assay performance.
Lipofectamine RNAiMAX Transfection Reagent ([…]; Invitrogen) was added in […] serum-free, antibiotic-free media to plate wells using a Thermo Scientific Matrix WellMate and Microplate Stacker. Plates were incubated for 45 min at room temperature to allow for the sufficient formation of siRNA-lipid complexes. Cells were seeded at a density of 1x10^4 cells per well in 20 microL media containing 20% (vol/vol) FBS without antibiotics. The final concentration of siRNA in each well was 100 nM. Cells were cultured for 48h at 37 degrees C in 5% CO2 before addition of […] of TLR ligand Pam3CSK4 for 5 hours. The medium was then removed, replaced with […] growth media and cell were transfected with […] of LipidA and TransIT-TKO (Mirus) for 24 hour. At the end of the LipidA treatment, […] of supernatant was transferred to a 384 Greiner Bio-one non-binding low volume plate and […] of IL-1a HTRF reagent (Cisbio, 62MIL1APEH) was added and incubated at room temperature overnight. The plates were read on an EnVision plate reader (PerkinElmer). Cell viability was measured by adding 20ul Cell Titer Glo to the original plate and running a luminescence read on the EnVision. The quantified IL-1a signal for each siRNA gene-targeted well was divided by the median of the negative control wells and multiplied by 100 to achieve a negative control normalized value for each well/siRNA. This normalized value was then used to generate a robust z-score by first taking the log of each value and then by subtracting the median and dividing by the […].

Row | Sequence | z-score
1 | GGUUAUAGAUGUAAAGUCUTT against Isg20l2 | -0.847
2 | GGUGGACCUGAAACGUAGCTT against Inhbb | 0.878
3 | GGAUAGUCUCCUCAAAGAATT against Trmt10b | 0.7
4 | GGUUGUAUGUUGUGUGUUUTT against Cyrib | 2.36 (active)
5 | CCCAGGGUACCUCACAUCUTT against Nrp1 | -0.595
6 | GGGAUUUGUAUGAUGAUAATT against Sf3a3 | -1.79
7 | GAGAACGCGUUUUUGGGACTT against Defa5 | 1.66
8 | GGGAGAAACCUGUGCAAAUTT against Serpinb6c | 0.459
9 | GGUUAUUCUGGCUAUGGGCTT against Taf15 | -2.22 (active)
10 | GGAGAACCCUUAUGUGACATT against Pik3ca | -1.91
11 | GGGAUCUUUUACUCAUACUTT against Olfr862 | -1.95
12 | GGGAGACCUGCUACUAUUGTT against Gtf3c2 | 2.58 (active)
13 | CGGUUUUGUCAAAGCCCUGTT against Junb | 0.322
14 | GGCAGAUGAUCCCGGGAUUTT against Clvs1 | 0.545
15 | GGGAUCAUCUCUUUUGCUGTT against Olfr720 | -1.33
16 | CCAUGCACAAUUACAAGCUTT against Ret | -0.000288
17 | GCAUGUGACUCCAUAUAAATT against Cldn15 | -0.117
18 | GGAGUGAUAGUCAUCAAUGTT against Olfr357 | -0.464
19 | GGCCAGAAAGGCAGCAAAGTT against Msgn1 | -1.03
20 | UUCAUUCAUAUGGACAGUUTT against Psg19 | 1.73
21 | GGCUGACAGUAACAAGUGGTT against Fignl1 | 3.72 (active)
22 | GGGUUUAGCUCACUGAGUATT against Tm4sf5 | -1.53
23 | GUUUAUGGCCUCCUGUUGCTT against Gpbar1 | -0.773

Row | Sequence | z-score
24 | GGCCUAAAUUGACAAACUUTT against Oga | 1.04
25 | GGGAAAGACUCAAGGUCCUTT against Olfr586 | 0.774
26 | GCCGAUGACACUAUCUACCTT against Cryz | 0.465
27 | CCACAGCCAAAUGCACAAGTT against Platr26 | 0.31
28 | GGAUAUGCCUCCCUUGAUGTT against Gstt3 | -2.4 (active)
29 | GCUAAGUUGGAAUUUCCACTT against Chtop | 2.05 (active)
30 | GCCUCAGUUAUUUAAUGAATT against Mpp3 | -0.414
31 | GGCUUACAAUGUGAUUUACTT against Cd7 | 1.92
32 | CUCUCGAACAAUCAACCACTT against Olfr315 | 2.05 (active)
33 | GGGAGAUUGGAAACAAAAATT against Hsd3b4 | -0.935
34 | CCCAAAUACUCCAAUUAUATT against Fzd3 | 0.289
35 | GCUAUACAAAGGCUACUCUTT against Hectd3 | 0.379
36 | GGUUAUGGUAUUAACAGGUTT against Slc17a4 | 0.112
37 | GGAGAAGGACCAUCUAAAGTT against Cmah | 0.901
38 | GGACUUCACAUUCUUGAGATT against A130010J15Rik | -0.232
39 | GGGAAGAAAUCCAAGAAGATT against Cnpy3 | -0.836
40 | UCGGCCAUGUAGUAUGGGATT against Xlr3a | 0.42
41 | GGGCCUUCAAAACGAGAAGTT against Cyp4f39 | 0.339
42 | GGAACGUGGAUCUUUUUAUTT against Wiz | 2.42 (active)
43 | GGAGCACAAUAGUAAACUATT against Polr1a | 2.78 (active)
44 | GGUUCGAUGUCCAGUCACUTT against Ppp2ca | -1.41
45 | GGAAACCUACCGUUACCUATT against Kcnj5 | -0.181
46 | UAGCCACUCAUCAUUCUAATT against Gm10319 | 0.964

Row | Sequence | z-score
47 | GCCAUAUCAACCGUAUUGGTT against Lzts3 | -2.58 (active)
48 | GGAUAUUUAUUGUAUCCCATT against Col8a1 | -0.918
49 | GCCCAAAAGUAUAAACCAGTT against Peg12 | 0.318
50 | AAUUCUGGACGAGGAGCAUTT against Abcc5 | 3.22 (active)
51 | GGCAGAAUUUGAGCACUUUTT against B4galnt2 | -2 (active)
52 | GGAAGAAAGAAUUGAACUUTT against Add3 | 1.02
53 | GGACAAUGUUGAAUCCUGUTT against Rrp15 | -0.155
54 | GUCAUCACAAGUCAAGAAGTT against Prol1 | -1.25
55 | GGGCUUAUUCUCAGUUCUGTT against Slc17a1 | -0.395
56 | GCCUCUUAUUUGGUUACGATT against Best3 | 0.605
57 | GCUAGAAUUCAUGUUUCGUTT against Dgkg | 0.487
58 | GGACACCAUCAAUUGAUUATT against Wdr27 | -0.127
59 | CCGUAUAAACAUUUAUGAGTT against Bmp4 | -0.295
60 | GGGUUUUCUUGUGUGAAAATT against Pomp | -2.93 (active)
61 | CCUAAUAAGCCAUAUGCAUTT against Alkbh8 | -0.449
62 | GGGCUGGGUCUUCAUAAUUTT against 6330549D23Rik | 1.14
63 | GCGGGAACUUAAAGUUUACTT against Yars | 3.18 (active)
64 | CGUAAGAUUGACUCUAGUATT against Prl6a1 | 0.326
65 | GGCUUGAUGAAGAGAAUAUTT against Oog4 | -1.45
66 | GCUAUUGCCUUAGAUCCAUTT against Lrp6 | 0.384
67 | GCGUGAGUCCCUAUAUGAATT against Tmem177 | 2.98 (active)
68 | GGGAGUCUGGUGGAUUGAUTT against Rln1 | 0.0253
69 | GGAACCUUUCAGAAAUAUATT against Calhm5 | -0.53
